# Test results taken from PMC12350791.
# How the values were obtained:
# Assay in all cases: cross-linking mass spectrometry
# Conditions in all cases: DSBSO, in cells or nuclear extract, not told apart
# LARS1 = LARS1 (UniProt Q9P2J5)
# LDHB = LDHB (UniProt P07195)
# LSM4 = LSM4 (UniProt Q9Y4Z0)
# MAD1L1 = MAD1L1 (UniProt Q9Y6D9)
# MAP1B = MAP1B (UniProt P46821)
# MAPK14 = MAPK14 (UniProt Q16539)
# MARS1 = MARS1 (UniProt P56192)
# MBOAT7 = MBOAT7 (UniProt Q96N66)
# MCM2 = MCM2 (UniProt P49736)
# MCM6 = MCM6 (UniProt Q14566)
# Sequence of MCM6 (Q14566 whole entry): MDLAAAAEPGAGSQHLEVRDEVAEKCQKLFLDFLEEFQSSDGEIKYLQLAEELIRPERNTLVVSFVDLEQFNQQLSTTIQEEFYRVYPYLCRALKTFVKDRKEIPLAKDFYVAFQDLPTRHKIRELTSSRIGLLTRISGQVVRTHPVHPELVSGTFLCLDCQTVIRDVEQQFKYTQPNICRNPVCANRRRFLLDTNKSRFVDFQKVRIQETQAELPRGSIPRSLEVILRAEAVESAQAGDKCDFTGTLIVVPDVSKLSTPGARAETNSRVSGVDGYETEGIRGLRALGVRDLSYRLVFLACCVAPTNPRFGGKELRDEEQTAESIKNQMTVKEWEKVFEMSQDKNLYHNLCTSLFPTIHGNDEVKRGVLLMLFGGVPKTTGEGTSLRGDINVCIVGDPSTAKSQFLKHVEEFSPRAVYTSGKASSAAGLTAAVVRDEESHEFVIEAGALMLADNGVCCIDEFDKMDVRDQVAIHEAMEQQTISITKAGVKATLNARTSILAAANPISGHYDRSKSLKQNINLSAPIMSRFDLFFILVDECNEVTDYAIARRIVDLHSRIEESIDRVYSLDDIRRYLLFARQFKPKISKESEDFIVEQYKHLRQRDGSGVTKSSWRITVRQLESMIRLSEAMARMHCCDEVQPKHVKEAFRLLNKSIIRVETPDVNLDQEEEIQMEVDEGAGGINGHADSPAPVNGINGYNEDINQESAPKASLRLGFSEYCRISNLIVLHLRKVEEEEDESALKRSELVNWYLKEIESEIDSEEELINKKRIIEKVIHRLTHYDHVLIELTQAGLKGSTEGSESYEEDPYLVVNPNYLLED
# MCM7 = MCM7 (UniProt P33993)
# MED4 = MED4 (UniProt Q9NPJ6)
# MYDGF = MYDGF (UniProt Q969H8)
# Sequence of MYDGF (Q969H8 whole entry): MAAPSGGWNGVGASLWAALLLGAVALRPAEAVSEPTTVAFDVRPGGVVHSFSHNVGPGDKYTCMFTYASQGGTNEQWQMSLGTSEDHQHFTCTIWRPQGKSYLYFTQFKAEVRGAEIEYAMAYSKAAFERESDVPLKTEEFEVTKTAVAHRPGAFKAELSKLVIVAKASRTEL
# MYH9 = MYH9 (UniProt P35579)
# MYO9B = MYO9B (UniProt Q13459)
# NAP1L4 = NAP1L4 (UniProt Q99733)
# Sequence of NAP1L4 (Q99733 whole entry): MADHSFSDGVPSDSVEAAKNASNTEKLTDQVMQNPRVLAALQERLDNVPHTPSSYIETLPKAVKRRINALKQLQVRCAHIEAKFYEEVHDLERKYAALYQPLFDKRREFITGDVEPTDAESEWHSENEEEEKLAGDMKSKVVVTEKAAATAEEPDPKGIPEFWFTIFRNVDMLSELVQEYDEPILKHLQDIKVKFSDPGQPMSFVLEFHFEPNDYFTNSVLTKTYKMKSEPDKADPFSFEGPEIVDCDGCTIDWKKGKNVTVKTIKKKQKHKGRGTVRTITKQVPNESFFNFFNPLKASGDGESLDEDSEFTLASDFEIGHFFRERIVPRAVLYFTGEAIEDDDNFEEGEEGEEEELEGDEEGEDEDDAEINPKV
# NCAPD2 = NCAPD2 (UniProt Q15021)
# NCBP1 = NCBP1 (UniProt Q09161)
# NDUFA5 = NDUFA5 (UniProt Q16718)
# NDUFA6 = NDUFA6 (UniProt P56556)
# Sequence of NDUFA6 (P56556 whole entry): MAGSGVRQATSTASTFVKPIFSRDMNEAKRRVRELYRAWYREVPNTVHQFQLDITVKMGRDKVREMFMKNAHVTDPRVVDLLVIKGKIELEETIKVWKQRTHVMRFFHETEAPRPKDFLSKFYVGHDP
# NDUFAF4 = NDUFAF4 (UniProt Q9P032)
# NDUFS2 = NDUFS2 (UniProt O75306)
# NIP7 = NIP7 (UniProt Q9Y221)
# NMI = NMI (UniProt Q13287)
# NOC4L = NOC4L (UniProt Q9BVI4)
# NOL7 = NOL7 (UniProt Q9UMY1)
# NPM1 = NPM1 (UniProt P06748)
# NUDT5 = NUDT5 (UniProt Q9UKK9)
# NUP160 = NUP160 (UniProt Q12769)
# RAE1 = RAE1 (UniProt P78406)
# NUP50 = NUP50 (UniProt Q9UKX7)
# NUP62 = NUP62 (UniProt P37198)
# NUP85 = NUP85 (UniProt Q9BW27)
# NUP88 = NUP88 (UniProt Q99567)
# OSBPL11 = OSBPL11 (UniProt Q9BXB4)
# PAFAH1B2 = PAFAH1B2 (UniProt P68402)
# Sequence of PAFAH1B2 (P68402 whole entry): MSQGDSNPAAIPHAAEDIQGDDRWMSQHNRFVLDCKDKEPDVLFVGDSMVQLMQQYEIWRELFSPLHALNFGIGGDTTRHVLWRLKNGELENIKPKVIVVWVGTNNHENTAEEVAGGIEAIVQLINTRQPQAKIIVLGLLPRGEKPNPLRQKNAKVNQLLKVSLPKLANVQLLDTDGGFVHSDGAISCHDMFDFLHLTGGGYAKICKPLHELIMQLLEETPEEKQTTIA
# PAM16 = PAM16 (UniProt Q9Y3D7)
# PAXBP1 = PAXBP1 (UniProt Q9Y5B6)
# PDE4DIP = PDE4DIP (UniProt Q5VU43)
# PELP1 = PELP1 (UniProt Q8IZL8)
# PFKP = PFKP (UniProt Q01813)
# PHC2 = PHC2 (UniProt Q8IXK0)
# PNN = PNN (UniProt Q9H307)
# PNO1 = PNO1 (UniProt Q9NRX1)
# RPL23A = RPL23A (UniProt P62750)
# PRPF31 = PRPF31 (UniProt Q8WWY3)
# PSME2 = PSME2 (UniProt Q9UL46)
# PUF60 = PUF60 (UniProt Q9UHX1)
# RAD50 = RAD50 (UniProt Q92878)
# RAN = RAN (UniProt P62826)
# RNF20 = RNF20 (UniProt Q5VTR2)
# RPF1 = RPF1 (UniProt Q9H9Y2)
# Sequence of RPF1 (Q9H9Y2 whole entry): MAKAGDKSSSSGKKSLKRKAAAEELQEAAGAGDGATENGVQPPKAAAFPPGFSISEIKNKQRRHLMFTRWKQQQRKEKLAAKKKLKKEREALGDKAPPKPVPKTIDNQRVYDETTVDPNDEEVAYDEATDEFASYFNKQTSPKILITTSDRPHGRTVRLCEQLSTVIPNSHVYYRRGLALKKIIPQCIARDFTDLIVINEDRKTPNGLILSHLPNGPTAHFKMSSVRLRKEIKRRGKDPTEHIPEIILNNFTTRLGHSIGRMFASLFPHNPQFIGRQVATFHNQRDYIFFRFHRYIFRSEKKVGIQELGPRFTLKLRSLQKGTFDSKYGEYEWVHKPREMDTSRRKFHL
# RPLP2 = RPLP2 (UniProt P05387)
# RREB1 = RREB1 (UniProt Q92766)
# SIN3A = SIN3A (UniProt Q96ST3)
# RSL24D1 = RSL24D1 (UniProt Q9UHA3)
# RTCB = RTCB (UniProt Q9Y3I0)
# RUVBL2 = RUVBL2 (UniProt Q9Y230)
# RWDD1 = RWDD1 (UniProt Q9H446)
# SDHA = SDHA (UniProt P31040)
# SEH1L = SEH1L (UniProt Q96EE3)
# SEPTIN11 = SEPTIN11 (UniProt Q9NVA2)
# SEPTIN2 = SEPTIN2 (UniProt Q15019)
# SERBP1 = SERBP1 (UniProt Q8NC51)
# Sequence of NDUFS7, O75251 (O75251 whole entry): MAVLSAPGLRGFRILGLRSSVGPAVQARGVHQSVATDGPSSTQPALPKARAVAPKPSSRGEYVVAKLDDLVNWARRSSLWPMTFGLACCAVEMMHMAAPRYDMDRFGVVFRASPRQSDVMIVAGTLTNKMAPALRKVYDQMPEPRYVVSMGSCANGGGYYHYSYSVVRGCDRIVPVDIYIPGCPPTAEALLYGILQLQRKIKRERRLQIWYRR
# Sequence of NUP98, P52948 (P52948 whole entry): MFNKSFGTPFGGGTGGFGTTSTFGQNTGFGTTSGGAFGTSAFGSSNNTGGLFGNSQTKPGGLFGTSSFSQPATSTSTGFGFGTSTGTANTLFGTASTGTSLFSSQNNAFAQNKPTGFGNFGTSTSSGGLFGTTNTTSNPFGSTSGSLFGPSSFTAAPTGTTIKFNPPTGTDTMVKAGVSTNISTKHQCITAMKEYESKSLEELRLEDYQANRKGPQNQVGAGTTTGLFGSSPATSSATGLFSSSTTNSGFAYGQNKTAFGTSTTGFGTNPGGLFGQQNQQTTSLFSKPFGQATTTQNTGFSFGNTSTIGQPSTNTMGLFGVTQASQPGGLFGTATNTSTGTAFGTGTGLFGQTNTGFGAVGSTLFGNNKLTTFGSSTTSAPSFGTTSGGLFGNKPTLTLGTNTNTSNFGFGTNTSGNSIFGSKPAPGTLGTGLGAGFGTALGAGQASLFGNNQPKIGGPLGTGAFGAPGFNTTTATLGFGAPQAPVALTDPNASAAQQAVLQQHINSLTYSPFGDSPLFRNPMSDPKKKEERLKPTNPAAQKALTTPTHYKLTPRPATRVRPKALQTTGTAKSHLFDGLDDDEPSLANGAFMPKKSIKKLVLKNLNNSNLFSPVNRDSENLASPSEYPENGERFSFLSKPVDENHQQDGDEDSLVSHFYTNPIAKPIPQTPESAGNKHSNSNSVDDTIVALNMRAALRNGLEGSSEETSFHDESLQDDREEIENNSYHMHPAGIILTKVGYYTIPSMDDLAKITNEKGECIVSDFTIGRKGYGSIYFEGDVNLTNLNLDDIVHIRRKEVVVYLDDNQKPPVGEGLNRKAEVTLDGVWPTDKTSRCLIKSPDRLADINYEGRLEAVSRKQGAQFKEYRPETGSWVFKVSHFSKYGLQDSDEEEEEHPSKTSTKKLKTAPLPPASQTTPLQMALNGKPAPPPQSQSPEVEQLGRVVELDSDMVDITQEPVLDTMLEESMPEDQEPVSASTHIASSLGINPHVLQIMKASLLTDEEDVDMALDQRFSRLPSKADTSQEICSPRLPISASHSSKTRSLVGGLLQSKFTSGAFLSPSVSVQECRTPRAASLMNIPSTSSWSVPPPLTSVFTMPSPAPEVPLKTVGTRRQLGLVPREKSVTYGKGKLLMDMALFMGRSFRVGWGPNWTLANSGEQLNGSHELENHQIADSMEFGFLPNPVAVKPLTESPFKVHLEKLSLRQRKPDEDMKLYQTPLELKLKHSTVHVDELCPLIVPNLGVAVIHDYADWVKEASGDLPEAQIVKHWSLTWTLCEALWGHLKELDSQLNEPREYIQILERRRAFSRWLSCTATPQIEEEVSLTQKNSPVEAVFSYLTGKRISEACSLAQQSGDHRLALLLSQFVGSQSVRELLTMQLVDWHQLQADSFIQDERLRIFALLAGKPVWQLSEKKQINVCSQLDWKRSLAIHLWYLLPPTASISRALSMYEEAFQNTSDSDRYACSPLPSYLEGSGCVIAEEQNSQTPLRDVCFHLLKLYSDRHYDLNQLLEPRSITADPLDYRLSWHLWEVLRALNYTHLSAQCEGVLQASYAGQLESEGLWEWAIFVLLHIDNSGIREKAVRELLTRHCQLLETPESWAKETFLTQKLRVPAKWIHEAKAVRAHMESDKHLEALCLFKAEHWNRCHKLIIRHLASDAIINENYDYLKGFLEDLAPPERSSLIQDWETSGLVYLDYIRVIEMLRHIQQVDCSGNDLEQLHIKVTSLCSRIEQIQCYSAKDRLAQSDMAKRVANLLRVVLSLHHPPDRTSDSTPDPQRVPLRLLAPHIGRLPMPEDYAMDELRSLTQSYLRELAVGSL
# Sequence of HDAC1, Q13547 (Q13547 whole entry): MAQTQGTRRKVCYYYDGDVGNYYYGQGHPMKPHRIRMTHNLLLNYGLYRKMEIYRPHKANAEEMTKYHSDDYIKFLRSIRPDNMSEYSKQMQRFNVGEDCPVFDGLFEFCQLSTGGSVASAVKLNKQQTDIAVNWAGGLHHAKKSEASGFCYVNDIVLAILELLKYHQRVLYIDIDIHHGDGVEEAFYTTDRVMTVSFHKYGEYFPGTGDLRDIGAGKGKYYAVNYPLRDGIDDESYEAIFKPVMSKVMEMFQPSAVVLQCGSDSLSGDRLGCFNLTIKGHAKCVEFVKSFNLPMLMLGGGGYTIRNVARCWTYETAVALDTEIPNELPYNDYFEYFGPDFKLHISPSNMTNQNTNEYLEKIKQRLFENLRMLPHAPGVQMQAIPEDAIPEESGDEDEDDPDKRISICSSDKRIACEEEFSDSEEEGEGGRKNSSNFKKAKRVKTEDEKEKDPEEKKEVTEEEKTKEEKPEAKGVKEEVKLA
# Sequence of LSM4 (Q9Y4Z0 whole entry): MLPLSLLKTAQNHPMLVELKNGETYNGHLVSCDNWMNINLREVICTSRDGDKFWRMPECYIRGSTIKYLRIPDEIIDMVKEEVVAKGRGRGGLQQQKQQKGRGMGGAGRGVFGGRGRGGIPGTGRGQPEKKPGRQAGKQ
# Sequence of DNAJC19, Q96DA6 (Q96DA6 whole entry): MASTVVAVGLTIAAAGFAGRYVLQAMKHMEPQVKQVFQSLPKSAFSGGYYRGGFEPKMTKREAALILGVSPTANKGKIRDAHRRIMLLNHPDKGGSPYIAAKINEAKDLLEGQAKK
# Sequence of LSM7, Q9UK45 (Q9UK45 whole entry): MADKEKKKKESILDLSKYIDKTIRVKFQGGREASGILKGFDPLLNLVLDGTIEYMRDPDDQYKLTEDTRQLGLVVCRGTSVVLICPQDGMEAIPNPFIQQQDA
substance,measurement,setting,value
"TMF1, P82094",cross-linked residues,LARS1,K512 - K491
"LDHA, P00338",cross-linked residues,LDHB,K14 - K156
"LSM7, Q9UK45",cross-linked residues,LSM4,K8 - K80
"PATL1, Q86TB9",cross-linked residues,LSM4,K398 - K80
"MAD2L1, Q13257",cross-linked residues,MAD1L1,K122 - K666
"H1-5, P16401",cross-linked residues,MAP1B,K161 - K2291
"MAPKAPK2, P49137",cross-linked residues,MAPK14,K307 - K233
"EEF1E1, O43324",cross-linked residues,MARS1,K21 - K663
"COX6B1, P14854",cross-linked residues,MBOAT7,K47 - K468
"MCM4, P33991",cross-linked residues,MCM2,K819 - K807
"MCM7, P33993",cross-linked residues,MCM6,K75 - K197
"MCM2, P49736",cross-linked residues,MCM6,K591 - K517
"MCM3, P25205",cross-linked residues,MCM7,K435 - K236
"MED1, Q15648",cross-linked residues,MED4,K70 - K81
"PRKCSH, P14314",cross-linked residues,MYDGF,K436 - K161
"TPR, P12270",cross-linked residues,MYH9,K854 - K1614
"H1-2, P16403",cross-linked residues,MYO9B,K140 - K1390
"NAP1L1, P55209",cross-linked residues,NAP1L4,K87 - K105
"SMC2, O95347",cross-linked residues,NCAPD2,K1014 - K78
"NCBP2, P52298",cross-linked residues,NCBP1,K68 - K607
"NDUFA10, O95299",cross-linked residues,NDUFA5,K80 - K30
"NDUFS4, O43181",cross-linked residues,NDUFA6,K73 - K116
"NDUFS7, O75251",cross-linked residues,NDUFAF4,K55 - K107
same,cross-linked residues,NDUFS2,K136 - K78
"NOP2, P46087",cross-linked residues,NIP7,K423 - K72
"IFI35, P80217",cross-linked residues,NMI,K47 - K254
"NOP14, P78316",cross-linked residues,NOC4L,K535 - K342
"UTP15, Q8TED0",cross-linked residues,NOL7,K416 - K210
"NPM3, O75607",cross-linked residues,NPM1,K125 - K27
"PYCR2, Q96C36",cross-linked residues,NUDT5,K47 - K210
"NUP98, P52948",cross-linked residues,NUP160,K1749 - K1096
same,cross-linked residues,RAE1,K175 - K252
"CSE1L, P55060",cross-linked residues,NUP50,K726 - K62
"NUP214, P35658",cross-linked residues,NUP62,K755 - K371
"SEH1L, Q96EE3",cross-linked residues,NUP85,K314 - K59
"NUP62, P37198",cross-linked residues,NUP88,K415 - K642
"PPA1, Q15181",cross-linked residues,OSBPL11,K238 - K660
"PAFAH1B1, P43034",cross-linked residues,PAFAH1B2,K147 - K145
"DNAJC19, Q96DA6",cross-linked residues,PAM16,K93 - K82
"TFIP11, Q9UBB9",cross-linked residues,PAXBP1,K267 - K682
"IMMT, Q16891",cross-linked residues,PDE4DIP,K343 - K1022
"NOL9, Q5SY16",cross-linked residues,PELP1,K670 - K216
"PFKM, P08237",cross-linked residues,PFKP,K476 - K736
"RING1, Q06587",cross-linked residues,PHC2,K297 - K598
"SAP18, O00422",cross-linked residues,PNN,K74 - K109
"NPM1, P06748",cross-linked residues,PNO1,K267 - K77
same,cross-linked residues,RPL23A,K141 - K30
"SNU13, P55769",cross-linked residues,PRPF31,K86 - K315
"PSME1, Q06323",cross-linked residues,PSME2,K190 - K180
"SRSF11, Q05519",cross-linked residues,PUF60,K58 - K69
"MRE11, P49959",cross-linked residues,RAD50,K393 - K1190
"ACTR1B, P42025",cross-linked residues,RAD50,K324 - K651
"XPO1, O14980",cross-linked residues,RAN,K426 - K159
"RNF40, O75150",cross-linked residues,RNF20,K862 - K834
"MAK16, Q9BXY0",cross-linked residues,RPF1,K164 - K302
"WDR74, Q6RFH5",cross-linked residues,RPF1,K151 - K182
"RPLP1, P05386",cross-linked residues,RPLP2,K33 - K25
"HDAC1, Q13547",cross-linked residues,RREB1,K74 - K259
same,cross-linked residues,SIN3A,K220 - K552
"GTPBP4, Q9BZE4",cross-linked residues,RSL24D1,K448 - K88
"RTRAF, Q9Y224",cross-linked residues,RTCB,K185 - K492
"HAUS3, Q68CZ6",cross-linked residues,RUVBL2,K595 - K177
"DRG2, P55039",cross-linked residues,RWDD1,K311 - K166
"SDHB, P21912",cross-linked residues,SDHA,K167 - K167
"NUP43, Q8NFH3",cross-linked residues,SEH1L,K161 - K96
"SEPTIN2, Q15019",cross-linked residues,SEPTIN11,K249 - K190
"SEPTIN6, Q14141",cross-linked residues,SEPTIN2,K191 - K249
"RPS12, P25398",cross-linked residues,SERBP1,K116 - K299
